Source: PubChem BioAssay
Luc counter: blocks Kinase-Glo luciferase, a counter-screen artifact; Potency, µM (doses to about 38.3 µM), for the others: top-dose activity change, negative = inhibition, most hits filed as inhibitors; AID 1379; Q27757; hit rate 0.28% among 200,000; Kinase-Glo luciferase, ATP luminescence, 8 min; active means well fitted inhibition curve with a large enough effect; inconclusive means small, poorly fitted or top-dose-only effect; further: potency means the concentration at half of the fitted maximal effect; nearly all actives have a fitted effect of over 60% in size
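Compounds were added to a substrate mix at pH 7.2 (50 mM imidazole, 10 uM ATP, within the enzyme's linear range), followed by Kinase-Glo detection reagent; luminescence was measured after 8 minutes at ambient temperature.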
IMPase cell inh: membrane-permeable compound that blocks inositol monophosphatase; 120,000 tested, under 10 active; inhibition (IP1 accumulation), % at 46.1 µM; P97697; CHO-M1 cells, IP1 accumulation, HTRF TR-FRET ratio; active means well fitted curve in the direction sought with a large enough effect in the signal ratio, not every such curve was filed as active; inconclusive means small, poorly fitted or top-dose-only effect, or a change in a side signal; inactive means no such curve, though single readings can be large or run the other way; the % refers to the signal ratio;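 further: cells stimulated with carbachol in lithium chloride buffer; plate controls were DMSO basal wells for no effect and reference inhibitor wells for full effect; higher means more IMPase inhibition seen as more IP1 and lower FRET ratio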
Target sequence (P97697 whole entry, looked up): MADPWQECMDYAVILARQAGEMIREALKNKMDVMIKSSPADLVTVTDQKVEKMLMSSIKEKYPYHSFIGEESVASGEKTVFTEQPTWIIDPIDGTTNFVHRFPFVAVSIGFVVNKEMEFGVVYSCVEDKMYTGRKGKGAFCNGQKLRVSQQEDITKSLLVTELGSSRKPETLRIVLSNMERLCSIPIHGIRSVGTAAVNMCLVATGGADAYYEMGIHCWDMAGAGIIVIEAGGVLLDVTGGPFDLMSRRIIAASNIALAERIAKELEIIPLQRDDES
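Elevated IP1 in lysates lowers TR-FRET signal (665/620 ratio and 620 channel reported). Cells were CHO-M1, given carbachol (50 uM as added) plus 50mM LiCl, pH 7.4, 30 min, 37C; compounds titrated up to 46 uM; AC50 by Hill equation.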
ALDH1A1 inh: inhibitors of human aldehyde dehydrogenase 1A1. Purified ALDH1A1, NADH fluorescence, propionaldehyde substrate. Potency, µM (series often up to 75.3 µM), inactives show top-dose activity, negative = inhibition, usual class: inhibitors. hit rate 7.3% among 220,000. P00352;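 further: potency means the concentration at half of the fitted maximal effect; plate controls were no enzyme wells and a reference inhibitor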
LMNA splice mod: changes lamin A minigene splicing in HeLa cells; HeLa LMNA splicing GFP/RFP minigene ratio, 48 h; Potency, µM (doses to about 46.1 µM), inactives show at the top dose ratio change, negative = inhibition, usual class: inhibitors; hit rate 0.01% among 200,000; active means well fitted inhibition curve with a large enough effect in the signal ratio, with a control signal flat, not every such curve was filed as active; inconclusive means small, poorly fitted or top-dose-only effect, or effect the other way, or a change in a side signal; the % refers to the signal ratio; further: potency means the concentration at half of the fitted maximal effect
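S3 HeLa stable clones carrying a lamin A-EGFP splicing minigene plus DsRed2 were seeded at 600 cells/well in Opti-MEM with 2% FBS, pin-dosed and incubated 48 h at 37°C. Acumen cytometry (488 nm) gave the GFP/RFP total-intensity ratio.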
HPGD block: blocks human HPGD enzyme activity | hit rate 4.3% among 150,000 | AID 894 | Potency, µM, for the others: at the highest dose activity change, negative = inhibition, actives largely listed as inhibitors | purified HPGD, NADH fluorescence kinetic, PGE2 substrate | P15428; further: potency means the concentration at half of the fitted maximal effect
Target sequence (P15428 whole entry, looked up): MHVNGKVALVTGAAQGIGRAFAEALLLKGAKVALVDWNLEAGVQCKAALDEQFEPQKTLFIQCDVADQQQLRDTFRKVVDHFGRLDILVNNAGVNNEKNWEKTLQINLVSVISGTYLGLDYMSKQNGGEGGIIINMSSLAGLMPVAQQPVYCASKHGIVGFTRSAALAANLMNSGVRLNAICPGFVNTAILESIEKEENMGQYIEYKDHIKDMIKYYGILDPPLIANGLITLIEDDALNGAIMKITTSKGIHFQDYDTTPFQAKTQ
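NADH formation kinetics: reaction with 30 uM PGE2 and 1 mM NAD+ (final), 20 nM enzyme, Tris-HCl pH 8 with Tween 20, after 15 min compound preincubation at room temperature. Fluorescence change, last versus first of five reads.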
PNC assembly inh: perinucleolar compartment assembly inhibition; PC3M PTB-GFP, PNC prevalence imaging, 16 h; stronger effect = lower value; AID 2417; hit rate 3.1% among 140,000; activity change (PNC), negative = inhibition, % at 10 µM;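 active means readout at or below -70, meaning at least 70% loss of cells showing the perinucleolar compartment, a nuclear body marking cancer cells; inconclusive means readout between -30 and a set limit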;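 further: plate controls were DMSO wells for no effect and camptothecin positive control wells for full effect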
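PC3M cells stably expressing PTB-GFP, 750–1000 cells/well, treated 16 h at 37 °C with compound (23 nl of library stock), in duplicate. After paraformaldehyde fixation and Hoechst stain, imaged at 20x; PNC prevalence scored by image analysis.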
* = called active by the depositor; ? = inconclusive; . = no result shown; ! = not confirmed by another sample; [ ] = dose if it differs, or a comment. A selection: hits, their analogues and other compounds. The true share with any hit is near 10%. Unless noted, the call rests on the fitted dose curve; in most records, active means well fitted inhibition curve with a large enough effect (not every such curve was filed as active); inconclusive means small, poorly fitted or top-dose-only effect, or another doubt; inactive means no such curve, though single readings can be large or run the other way. Unless noted, on the % scale 0 is the no-effect control and ±100 the full control effect.

SMILES | Luc counter | IMPase cell inh | ALDH1A1 inh | LMNA splice mod | HPGD block | PNC assembly inh
CC[C@@]1(O)C(=O)OCc2c1cc1n(c2=O)Cc2cc3cc(O)ccc3nc2-1 | -1% | . | -9% | . | -23% | .
O=P1(Nc2cccnc2)COc2ccccc2OC1 | -3% | -6 | -5% | 0% | 7.1µM* | -7
CCCCC/C=C\C/C=C\C/C=C\CCCCC(=O)NCCc1ccc(O)c(O)c1 | -2% | . | -5% | . | -3% | .
NCCNCCNCCNCCN | . | . | 32µM* | ? | -8% | .
N[C@H](Cn1ccc(=O)[nH]c1=O)C(=O)O | . | -1 | . | . | . | .
CCOC(=O)CC1=C(C(=O)OCC)C2(C(=O)N1CC(=O)OC)C(C#N)=C(N)Oc1ccccc12 (stereo not drawn) | -3% | -10 | 1.1µM* | 9% | -9% | ?
O=[N+]([O-])c1cc2c(cc1CNCCc1ccc3c(c1)OCO3)OCO2 | 0% | . | 28µM* | -10% | -3% | -5
Cc1ccc(N2C(=O)NC(=O)C3(Cc4ccccc4N4CCN(c5ccccc5)CC43)C2=O)cc1 (stereo not drawn) | . | -2 | 22µM* | 0% | . | -7
C[N+]1(C)CCc2cc3c(cc2[C@@H]1[C@@H]1OC(=O)c2c1ccc1c2OCO1)OCO3 | . | 6 | . | . | . | .
CCCC[N+](=O)[O-] | . | . | ? | . | -5% | .
O=C1NC(=O)C(=CN2CCc3ccccc32)C(=O)N1 | -1% | . | 11µM* | -22% | -20% | 104
CCN1CCN(Cc2cc(C(C)(C)C)c(O)c(C(C)(C)C)c2)CC1 | -1% | 12 | 28µM* | 4% | 3% | -11
Cc1ncc([N+](=O)[O-])n1CCN=[N+]=[N-] | -6%[7.66 µM] | . | 9%[13.5 µM] | . | -1% | .
N#CC(C#N)=NNc1ccc(OC(F)(F)F)cc1 | 3% | . | 2.8µM* | . | -27% | .
CC(C)(C)c1ccc(C(=O)NC(=S)Nn2cnnc2)cc1 | . | 0 | 9.5µM* | -7% | . | -2
O=C(CSc1nnnn1-c1ccccc1)Nc1ccc(N2CCOCC2)c(Cl)c1 | -2% | 3 | 2.2µM* | ? | -8% | -7
O=C(O)c1cc[c]([Hg][S]c2ncnc3nc[nH]c23)cc1 | 0%[7.66 µM] | . | 0.89µM* | . | 0.22µM* | .
CCN1CCN(S(=O)(=O)c2ccc(Cl)nc2)CC1 | -2% | 2 | 25µM* | 4% | -2% | 65
NC(=O)c1sc2nc3c(c(-c4cccs4)c2c1N)CCCC3 | -3% | . | ? | ? | ? | 20
CC1CCC(C(C)C)C(OP(=O)(c2ccc(N(C)C)cc2)C(O)c2cccnc2)C1 (stereo not drawn) | -4% | . | -2% | ? | -2% | -114*
CC[C@H](CO)NC(=O)[C@@H]1C=C2c3cccc4c3c(cn4C)C[C@@H]2N(C)C1 | . | 0 | . | . | . | .
O=C(/C=C/c1ccccc1)C1C(=O)c2ccccc2C1=O | -13% | -2 | 8% | ? | -13% | -26
CCC(C)N1C(=O)/C(=C/c2ccc3c(c2)CCN3CCCCl)C(=O)NC1=S (stereo not drawn) | -25% | 6 | 0.22µM* | ? | 25µM* | ?
Cn1c(=O)cc(OCC(=O)N2CCC3(CC2)OCCO3)c2ccccc21 | -2% | -3 | 7% | -8% | -4% | -95*
